# Data: PubChem BioAssay (NCI)
# Compounds without any hit were thinned out: in the full panel of roughly 83,000, 20% have a hit.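 Single-dose data. Exposure time 48 hours. Values below 10 considered active.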 Values without a mark were called inactive. Active and inactive are the calls of the source.
# System: HL-60(TB) leukemia
# Assay: NCI-60 one-dose screen, 48 h (100 = growth as untreated, 0 = no growth, -100 = all killed)
# Details: 10 µM unless noted
row,Compound,growth
1,NC[C@@](O)(c1ccc(Cl)cc1)c1ccc(-c2cn[nH]c2)cc1,-42.8% (active)
2,Cc1cccc(-n2c(C)nc3ccc(NC(=O)NCCCl)cc3c2=O)c1,113%
3,O=[N+]([O-])c1cc(CCl)ccc1OCCBr,119%
4,COC(=O)c1c(C)[nH]c(/C=C2\N=C(c3ccc[nH]3)C=C2OC)c1C,4.25% (active)
5,O=[N+]([O-])c1cccc(-c2nc3sccn3c2-c2ccnc(NCCCNS(=O)(=O)c3ccc(C(F)(F)F)cc3)n2)c1,0.27% (active)
6,Cc1cc(N2CCCCC2)nc(N2CCN(CC(=O)Nc3ccc4c(ccn4Cc4ccccc4)c3)CC2)n1,42.8%
7,N#Cc1c(NC(=O)c2ccc([N+](=O)[O-])o2)[n+]([O-])c2cc(F)c(F)cc2[n+]1[O-],90.2%
8,CN(C)c1ccc(-c2ccc3[nH]c(=O)nc(-c4ccccc4)c3c2)cn1,3.35% (active)
9,C=C(C)[C@@H]1CC[C@]2(c3ncc(C)o3)CC[C@]3(C)[C@H](CC[C@@H]4[C@@](C)(CCC#N)[C@H](C(=C)C)CC[C@]43C)[C@@H]12,-27.9% [100 µM] (active)
10,CCOC(=O)C1=C(COCCN)NC(C)=C(C(=O)OC)C1c1ccccc1Cl (stereo unspecified),95.5%
11,COc1cc(/C=C2\C(=O)N(CCOc3cc(O)c4c(=O)cc(-c5ccccc5)oc4c3)c3ccccc32)cc(OC)c1O,-9.06% (active)
12,O=C1NC(=O)C(c2coc3cc(Br)ccc23)=C1c1c[nH]c2ccccc12,13.1%
13,CN(C)C=Nc1cc(Cl)ccc1Cl,102%
14,CN1CCN(Cc2ccc(NC(=O)c3[nH]ncc3Nc3cc(OC4CCCC4)ncn3)cc2)CC1,-12.7% (active)
15,O=C(O)C(/C=C/c1ccco1)=N\Nc1nc(-c2ccc(Cl)cc2)cs1,52.2%
16,COC(=O)C1(NC(=O)CNC(=O)OCc2ccccc2)CCCC1,90.4%
17,CCOC(=O)CCC(=O)P(=O)(O)O,9.71% (active)
18,CCCCNc1nnc2n(Cc3ccccc3)c(=O)c3c4c(sc3n12)CCCC4,90.5%
19,Cc1cccc(NC(=O)c2sc3nc4c(cc3c2N)CCCC4)c1,22.1%
20,Cc1[nH]c(C(=O)Nc2ccccc2OC2CCN(CCN3CCOCC3)CC2)c(Cl)c1Cl,97.9%
21,COc1cc(/C=C(/C)C[N+](=O)[O-])ccc1O,71.5%
22,O=S(=O)(NCCNc1nccc(-c2c(-c3ccc(F)c(O)c3)nc3sccn23)n1)c1ccc(O)cc1,41.8%
23,O=C(c1ccccc1)c1ccc(O)c2ncccc12,19.8%
24,CC(C)(Sc1cc(C(C)(C)C)c(O)c(C(C)(C)C)c1)Sc1cc(C(C)(C)C)c(OC(=O)CCCC(=O)O)c(C(C)(C)C)c1,67.6%
25,N/C(=N\C(N)=N\c1nc2ccccc2s1)c1ccnc(Br)c1,2.51% (active)
26,O=[N+]([O-])c1cccc(C2CC(c3ccccc3)=Nc3ccccc3S2)c1 (stereo unspecified),84.7%
